Reference: PubChem BioAssay AID1159580 (chemical genetic matrix, 2015)
Among all 5,500 compounds or so, about 2,000 (36%) were called active. Inconclusive results (about 18%) are left out. Cut-off read from the data, not from the text of the source: active = normalized growth mostly below about 0.91 (no sharp cut-off); inconclusive = no clear call, values can overlap the other calls; inactive = mostly above about 0.92. Some of the results follow.

Experiment: chemical genetic growth profiling, strain panel (AID 1159580);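 note: tested at 20 µM; growth read once vehicle control cultures reached saturation at 30 °C; 1 = growth at the plate median or of vehicle wells; lower values mean less growth of the strain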
Conditions: S. cerevisiae deletion strains, growth OD
[1] = locus YAL013W, strain DEP1, active compounds read low
[2] = locus YCL061C, strain MRC1, active compounds read low
[3] = locus YGR078C, strain PAC10, active compounds read low
[4] = locus YHR030C, strain SLT2, active compounds read low
[5] = locus YJL095W, strain BCK1, active compounds read low
[6] = locus YJL187C, strain SWE1, active compounds read low
[7] = locus YMR307W, strain GAS1, active compounds read low
[8] = locus YNL322C, strain KRE1, active compounds read low
[9] = locus YPL055C, strain LGE1, active compounds read low
[10] = locus YPL241C, strain CIN2, active compounds read low
[11] = locus YBR229C, strain ROT2, active compounds read low
[12] = locus YDL101C, strain DUN1, active compounds read low
[13] = locus YEL061C, strain CIN8, active compounds read low
[14] = locus YGR229C, strain SMI1, active compounds read low
[15] = locus YJR043C, strain POL32, active compounds read low
[16] = locus YKL190W, strain CNB1, active compounds read low
[17] = locus YLR039C, strain RIC1, active compounds read low
[18] = locus YLR262C, strain YPT6, active compounds read low
[19] = locus YOL006C, strain TOP1, active compounds read low

Measured: normalized growth

Nc1nnc(-c2cccc(Cl)c2Cl)c(N)n1
inactive: [1] 0.995 | locus YAL021C, strain ccr4, active compounds read low 1.01 | locus YAL026C, strain drs2, active compounds read low 1.02 | locus YAL030W, strain snc1, active compounds read low 1.03 | locus YAL040C, strain CLN3, active compounds read low 0.986 | locus YBL061C, strain skt5, active compounds read low 1.02 | locus YBR009C, strain hhf1, active compounds read low 1.03 | locus YBR023C, strain chs3, active compounds read low 1.02 | locus YBR171W, strain sec66, active compounds read low 1.04 | locus YBR231C, strain swc5, active compounds read low 1.03 | locus YBR279W, strain paf1, active compounds read low 1.02 | locus YCL011C, strain gbp2, active compounds read low 1.02 | locus YCL016C, strain dcc1, active compounds read low 1.01 | locus YCL061C, strain MRC1 (second series), active compounds read low 1.01 | [2] 1.02 | locus YCL069W, strain vba3, active compounds read low 1.02 | locus YCR088W, strain abp1, active compounds read low 1.02 | locus YDL005C, strain med2, active compounds read low 1.02 | locus YDL040C, strain nat1, active compounds read low 1.02 | locus YDR001C, strain nth1, active compounds read low 1.02 | locus YDR069C, strain doa4, active compounds read low 1.04 | locus YDR137W, strain rgp1, active compounds read low 1.02 | locus YDR159W, strain sac3, active compounds read low 1.03 | locus YDR195W, strain ref2 1.03 | locus YDR297W, strain sur2, active compounds read low 1.02 | locus YDR334W, strain swr1, active compounds read low 1.02 | locus YDR335W, strain msn5, active compounds read low 1.02 | locus YDR363W, strain ESC2, active compounds read low 0.985 | locus YDR392W, strain spt3, active compounds read low 0.987 | locus YEL003W, strain gim4, active compounds read low 1.02 | locus YEL037C, strain rad23, active compounds read low 1.01 | locus YEL061C, strain CIN8 (second series), active compounds read low 1.02 | locus YER002W, strain NOP16, active compounds read low 0.976 | locus YER015W, strain faa2, active compounds read low 1.03 | locus YER016W, strain bim1, active compounds read low 1.02 | locus YER111C, strain swi4, active compounds read low 1.03 | locus YER155C, strain BEM2 (second series), active compounds read low 1.04 | locus YFR010W, strain ubp6, active compounds read low 1.01 | locus YGL167C, strain pmr1, active compounds read low 1.02 | locus YGL173C, strain kem1, active compounds read low 1.03 | locus YGL227W, strain vid30, active compounds read low 1.03 | locus YGL240W, strain doc1, active compounds read low 1.03 | locus YGL253W, strain hxk2, active compounds read low 1.02 | [3] 1.01 | locus YHR013C, strain ard1, active compounds read low 1.05 | locus YHR027C, strain rpn1, active compounds read low 1.02 | [4] 1 | locus YHR079C, strain IRE1, active compounds read low 0.995 | locus YHR142W, strain chs7, active compounds read low 1.02 | locus YJL092W, strain hpr5, active compounds read low 1.01 | locus YJL095W, strain BCK1 (second series), active compounds read low 1.02 | [5] 0.997 | locus YJL115W, strain asf1, active compounds read low 1.03 | locus YJL129C, strain trk1, active compounds read low 1.04 | locus YJL154C, strain vps35, active compounds read low 1.02 | locus YJL164C, strain tpk1, active compounds read low 1.02 | locus YJL166W, strain qcr8, active compounds read low 1.03 | [6] 1.02 | locus YJR066W, strain TOR1, active compounds read low 0.949 | locus YKL160W, strain elf1, active compounds read low 1.03 | locus YKR026C, strain gcn3, active compounds read low 1 | locus YKR091W, strain srl3, active compounds read low 1.02 | locus YLL001W, strain dnm1, active compounds read low 0.997 | locus YLL026W, active compounds read low 1.02 | locus YLL041C, strain sdh2, active compounds read low 1.02 | locus YLR027C, strain aat2, active compounds read low 1.03 | locus YLR113W, strain HOG1, active compounds read low 0.966 | locus YLR221C, strain rsa3, active compounds read low 1.02 | locus YLR258W, strain gsy2, active compounds read low 1.02 | locus YLR262C, strain YPT6 (second series), active compounds read low 1.02 | locus YLR320W, strain mms22, active compounds read low 1.03 | locus YLR342W, strain FKS1, active compounds read low 1.02 | locus YLR357W, strain rsc2, active compounds read low 1.07 | locus YLR370C, strain arc18, active compounds read low 1.02 | locus YLR384C, strain iki3, active compounds read low 1.02 | locus YML120C, strain ndi1, active compounds read low 0.994 | locus YMR058W, strain fet3, active compounds read low 1.02 | locus YMR125W, strain sto1, active compounds read low 1.05 | locus YMR129W, active compounds read low 1.02 | locus YMR205C, strain PFK2, active compounds read low 1.03 | locus YMR231W, strain pep5, active compounds read low 1.01 | [7] 1.01 | locus YNL071W, strain lat1, active compounds read low 1.01 | locus YNL175C, strain NOP13, active compounds read low 0.986 | locus YNL183C, strain NPR1, active compounds read low 0.949 | locus YNL197C, strain WHI3, active compounds read low 0.991 | locus YNL209W, strain ssb2, active compounds read low 1.02 | locus YNL224C, strain SQS1, active compounds read low 0.981 | locus YNL248C, strain rpa49, active compounds read low 1.02 | locus YNL322C, strain KRE1 (second series), active compounds read low 1.02 | [8] 1.01 | locus YNR049C, strain mso1, active compounds read low 1.03 | locus YOR001W, strain rrp6, active compounds read low 1.02 | locus YOR070C, strain gyp1, active compounds read low 1.02 | locus YOR080W, strain dia2, active compounds read low 1.03 | locus YOR083W, strain WHI5 (second series), active compounds read low 0.992 | locus YOR083W, strain WHI5, active compounds read low 1.01 | locus YOR106W, strain vam3, active compounds read low 1.03 | locus YOR231W, strain MKK1, active compounds read low 1.01 | locus YOR265W, strain rbl2, active compounds read low 1.02 | locus YOR270C, strain vph1, active compounds read low 1.08 | locus YOR290C, strain snf2, active compounds read low 1.04 | locus YPL051W, strain arl3, active compounds read low 1.02 | [9] 0.994 | locus YPL078C, strain atp4, active compounds read low 1.01 | locus YPL106C, strain sse1, active compounds read low 1.02 | locus YPL240C, strain hsp82, active compounds read low 1.02 | [10] 1 | locus YPL256C, strain CLN2, active compounds read low 0.989

CSC(=NCc1cccnc1)NC#N
inactive: [1] 0.991 | [11] 1 | [2] 1 | [12] 1 | locus YDR150W, strain NUM1, active compounds read low 0.997 | [13] 0.993 | [3] 1 | [14] 1 | [4] 1.01 | locus YHR087W, strain rtc3, active compounds read low 1 | [6] 0.994 | [15] 0.986 | locus YJR075W, strain HOC1, active compounds read low 0.998 | [16] 0.998 | [17] 1 | locus YLR058C, strain SHM2 (second series), active compounds read low 0.992 | locus YLR085C, strain ARP6, active compounds read low 1.02 | [18] 1.01 | locus YML094W, strain GIM5, active compounds read low 1.06 | locus YMR219W, strain ESC1, active compounds read low 1 | locus YMR263W, strain SAP30, active compounds read low 0.992 | locus YNL153C, strain GIM3, active compounds read low 1.01 | locus YNL298W, strain CLA4 (second series), active compounds read low 1.01 | [8] 0.998 | locus YNR030W, strain Alg12, active compounds read low 1 | [19] 1.03 | [9] 0.994 | [10] 0.987 | locus YPR135W, strain CTF4, active compounds read low 1.01

COC(=O)C[C@H]1C(C)(C)C(=O)[C@@H]2CC3=C4CC(OC)O[C@@H](c5ccoc5)[C@]4(C)CCC3[C@@]1(C)C2=O (stereo partly specified)
inactive: locus YBR021W, strain FUR4, active compounds read low 1.01 | [11] 0.994 | locus YCL029C, strain bik1, active compounds read low 0.987 | locus YDL035C, strain GPR1, active compounds read low 1.02 | locus YDL074C, strain BRE1, active compounds read low 1.01 | [12] 1.01 | locus YDL134C, strain PPH21, active compounds read low 1 | locus YDL185W, strain tfp1, active compounds read low 1 | locus YDL192W, strain arf1, active compounds read low 1 | locus YDR101C, strain arx1, active compounds read low 0.995 | locus YDR162C, strain NBP2, active compounds read low 1 | locus YDR318W, strain mcm21, active compounds read low 0.998 | locus YDR388W, active compounds read low 0.991 | locus YDR502C, strain sam2, active compounds read low 0.989 | [13] 0.999 | locus YER110C, active compounds read low 0.994 | locus YER155C, strain BEM2, active compounds read low 1.01 | locus YER167W, strain BCK2, active compounds read low 1.01 | locus YGL078C, strain dbp3, active compounds read low 1.01 | locus YGL086W, strain mad1, active compounds read low 0.995 | locus YGL248W, strain PDE1, active compounds read low 1.01 | [3] 1.01 | locus YGR135W, strain pre9, active compounds read low 0.99 | [14] 1.03 | locus YGR252W, strain gcn5, active compounds read low 1.01 | [4] 1 | locus YHR079C, strain IRE1 (second series), active compounds read low 0.996 | locus YHR094C, strain hxt1, active compounds read low 0.993 | locus YHR129C, strain ARP1, active compounds read low 1.01 | locus YHR200W, strain rpn10, active compounds read low 0.997 | locus YIL066C, strain RNR3, active compounds read low 1.01 | locus YIL073C, strain SPO22, active compounds read low 0.995 | locus YIL125W, strain kgd1, active compounds read low 0.998 | locus YIR030C, strain dcg1, active compounds read low 1 | [5] 1.01 | locus YJL134W, strain LCB3, active compounds read low 1.01 | locus YJL168C, strain set2, active compounds read low 0.996 | locus YJL187C, strain SWE1 (second series), active compounds read low 1.01 | [15] 1.02 | locus YKL009W, strain mrt4, active compounds read low 0.984 | locus YKL068W, active compounds read low 1 | locus YKL085W, strain MDH1 (second series), active compounds read low 1 | locus YKL085W, strain MDH1, active compounds read low 1 | [16] 1.01 | locus YKR001C, strain vps1, active compounds read low 1 | [17] 0.969 | locus YLR058C, strain SHM2, active compounds read low 1 | locus YLR102C, strain apc9, active compounds read low 1 | [18] 0.982 | locus YLR268W, strain sec22, active compounds read low 1.01 | locus YLR330W, strain CHS5, active compounds read low 1 | locus YLR342W, strain FKS1 (second series), active compounds read low 0.991 | locus YLR371W, strain rom2, active compounds read low 1 | locus YLR418C, strain cdc73, active compounds read low 0.992 | locus YML016C, strain PPZ1, active compounds read low 1 | locus YML032C, strain rad52, active compounds read low 0.997 | locus YML124C, strain tub3, active compounds read low 1 | locus YMR078C, strain ctf18, active compounds read low 0.99 | locus YMR223W, strain ubp8, active compounds read low 1.01 | [7] 1.03 | locus YNL067W, strain RPL9B, active compounds read low 1.01 | locus YNL233W, strain BNI4, active compounds read low 1.04 | locus YNL250W, strain rad50, active compounds read low 0.986 | locus YNL271C, strain bni1, active compounds read low 1 | locus YNL298W, strain CLA4, active compounds read low 0.984 | locus YNL307C, strain MCK1, active compounds read low 0.985 | locus YNR052C, strain pop2, active compounds read low 1.01 | [19] 1.06 | locus YOL012C, strain htz1 1.32 | locus YOL147C, strain pex11, active compounds read low 0.995 | locus YOR061W, strain CKA2, active compounds read low 0.999 | locus YOR069W, strain VPS5, active compounds read low 1.01 | locus YOR136W, strain idh2, active compounds read low 0.999 | locus YOR144C, strain elg1, active compounds read low 0.988 | locus YOR184W, strain ser1, active compounds read low 1.01 | locus YOR316C, strain cot1, active compounds read low 1 | [9] 1.03 | [10] 1 | locus YPR119W, strain clb2, active compounds read low 1.01 | locus YPR141C, strain kar3, active compounds read low 0.999 | locus YPR163C, strain tif3, active compounds read low 0.996 | locus YPR167C, strain met16, active compounds read low 1 | strain wtn01, active compounds read low 1.01
